Assay results taken from PubChem BioAssay (Tox21).
The source made the active and inactive calls. Calls come from the whole dose curve; as a rule, active = well fitted curve in the direction sought with a large enough effect in the repeat runs; inconclusive = weak or mixed curves; inactive = flat fitted curve, though single readings scatter.

test: qHTS assay to test for compound auto fluorescence at 460 nm (blue) in HepG2 cells (AID 720687); settings: autofluorescence 405/460 nm, 1 h; series mostly up to 91.3 µM
Text: U.S. Tox21 Program National Center for Advancing Translational Sciences [NCATS] NIH Chemical Genomics Center [NCGC] U.S. Environmental Protection Agency [EPA] National Institutes of Environmental Health Sciences [NIEHS] National Toxicology Program [NTP] U.S. Food and Drug Administration [FDA] Tox21 Assay Overview: Compound auto fluorescence often interferes with screening of the compound library against various biological targets and signaling pathways. Some of these compounds may have fluorophoric properties. Such properties may interfere with the assay outputs resulting in false positives and/or negatives. To decrease such complications and ensure the compound activities are relevant in terms of biological response, the Tox21 10K compound library was screened for auto fluorescence. From the fluorophores used as reporter signals in our screening assays, the auto fluorescence equivalencies of compounds against three fluorophores have been evaluated: Triamterene, Fluorescein and Rose Bengal sodium for blue, green and red fluorescence, respectively. The fluorescence intensities were measured using Excitation/Emission wavelengths at 405/460nm, 485/535nm and 540/590nm for blue, green and red labels, respectively. This assay includes the blue fluorescence data.
Tox21 Assay Protocol Summary: 2,000 HepG2 cells in 5 uL of culture medium (MEM containing 10% FBS) per well were dispensed into black wall/clear bottom 1536-well plates using a Multidrop Combi Dispenser (ThermoFisher Scientific, Waltham, MA). The assay plates were incubated overnight at 37 C to allow cell attachment to the well bottom, followed by the transfer of 23 nL compound or DMSO vehicle by a pintool work station (Kalypsys , San Diego, CA). After the assay plates were incubated for 1 hr at 37 C and 5% CO2, fluorescence intensities in the assay plates were measured by an Envision (PerkinElmer, Shelton, CT) plate reader using three labels for measuring blue, green and red fluorescence at […] 460, 535 and 590 nm respectively.

Q: With `CCN(CC)N=O` as the compound, how does the outcome read?
A: The outcome was “inactive”.

Q: With `CC(C)N(C(=O)SCC(Cl)=C(Cl)Cl)C(C)C` as the compound, how does the outcome read?
A: The outcome was “inactive”.

Q: With `Oc1cc(Cl)c(Cl)cc1Cl` as the compound, how does the outcome read?
A: Its outcome is “inactive”.

Q: With `C=CCc1ccc2c(c1)OCO2` as the compound, how does the outcome read?
A: Its outcome is “inactive”.

Q: Which outcome does the source give for `Cc1cc(C)cc(C)c1` here?
A: The outcome was “inactive”.

Q: With `S=C1NCCN1` as the compound, how does the outcome read?
A: Its outcome is “inactive”.

Q: For `O=P(O)(O)CCCl`, which outcome is on record?
A: Its outcome is “inactive”.

Q: Which outcome does the source give for `CC(C)(c1cc(Cl)c(O)c(Cl)c1)c1cc(Cl)c(O)c(Cl)c1` here?
A: Its outcome is “inactive”.

Q: With `CCN(N=O)C(N)=O` as the compound, how does the outcome read?
A: Its outcome is “inactive”.

Q: With `ClC1C(Cl)C(Cl)C(Cl)C(Cl)C1Cl` (stereo not given) as the compound, how does the outcome read?
A: The outcome was “inactive”.

Q: Which outcome does the source give for `CCN(CC)C(=O)/C(Cl)=C(\C)OP(=O)(OC)OC` here?
A: The outcome was “inactive”.

Q: For `N#CC(Br)Br`, which outcome is on record?
A: Its outcome is “inactive”.

Q: With `Cc1ccccc1[N+](=O)[O-]` as the compound, how does the outcome read?
A: The outcome was “inactive”.

Q: Which outcome does the source give for `CCCCC(CC)COC(=O)c1ccc(C(=O)OCC(CC)CCCC)c(C(=O)OCC(CC)CCCC)c1` (stereo not given) here?
A: Its outcome is “inactive”.

Q: Which outcome does the source give for `CCC(C)c1ccc(O)cc1` (stereo not given) here?
A: Its outcome is “inactive”.

Q: With `CCCCOCCOP(=O)(OCCOCCCC)OCCOCCCC` as the compound, how does the outcome read?
A: The outcome was “inactive”.

Q: With `COC(=O)c1sccc1S(=O)(=O)NC(=O)Nc1nc(C)nc(OC)n1` as the compound, how does the outcome read?
A: Its outcome is “inactive”.

Q: With `Nc1ccc(-c2ccccc2)cc1` as the compound, how does the outcome read?
A: The outcome was “inactive”.

Q: With `O=C(O)CC[N+](=O)[O-]` as the compound, how does the outcome read?
A: The outcome was “inactive”.

Q: With `c1ccc(N=Nc2ccccc2)cc1` as the compound, how does the outcome read?
A: Its outcome is “inactive”.

Q: Which outcome does the source give for `O=C(CCl)c1ccccc1` here?
A: The outcome was “inactive”.

Q: For `COc1ccc(C=O)cc1`, which outcome is on record?
A: The outcome was “inactive”.

Q: Which outcome does the source give for `C1=Cc2cccc3cccc1c23` here?
A: Its outcome is “inactive”.

Q: For `O=C1C=CC(=O)C=C1`, which outcome is on record?
A: Its outcome is “inactive”.

Q: For `C=C(C)C(=O)OCC1CO1` (stereo not given), which outcome is on record?
A: Its outcome is “inactive”.

Q: Which outcome does the source give for `CCOP(=S)(OCC)O/N=C(\C#N)c1ccccc1` here?
A: The outcome was “inactive”.

Q: Which outcome does the source give for `CC(C)NC(C)C` here?
A: The outcome was “inactive”.

Q: Which outcome does the source give for `c1ccc(P(c2ccccc2)c2ccccc2)cc1` here?
A: Its outcome is “inactive”.

Q: With `Cc1ccc(N)c(N)c1` as the compound, how does the outcome read?
A: Its outcome is “inactive”.

Q: For `N[C@@H](Cc1ccc(N(CCCl)CCCl)cc1)C(=O)O`, which outcome is on record?
A: Its outcome is “inactive”.

Q: With `Nc1ccncc1` as the compound, how does the outcome read?
A: The outcome was “inactive”.

Q: For `Nc1ccc(Cl)cc1N`, which outcome is on record?
A: The outcome was “inactive”.

Q: Which outcome does the source give for `COP(=O)(OC)OC` here?
A: Its outcome is “inactive”.

Q: Which outcome does the source give for `Oc1cc(Cl)ccc1Cl` here?
A: Its outcome is “inactive”.

Q: Which outcome does the source give for `CCOC(=O)C(C)OC(=O)c1cc(Oc2ccc(C(F)(F)F)cc2Cl)ccc1[N+](=O)[O-]` (stereo not given) here?
A: The outcome was “inactive”.

Q: For `Brc1ccc(Oc2cc(Br)c(Br)cc2Br)c(Br)c1`, which outcome is on record?
A: The outcome was “inactive”.

Q: With `CCCCN(CC)c1c([N+](=O)[O-])cc(C(F)(F)F)cc1[N+](=O)[O-]` as the compound, how does the outcome read?
A: Its outcome is “inactive”.

Q: Which outcome does the source give for `CC1(C)C(C=C(Cl)Cl)C1C(=O)OC(C#N)c1cccc(Oc2ccccc2)c1` (stereo not given) here?
A: Its outcome is “inactive”.

Q: With `CCC(CC)Nc1c([N+](=O)[O-])cc(C)c(C)c1[N+](=O)[O-]` as the compound, how does the outcome read?
A: Its outcome is “inactive”.

Q: Which outcome does the source give for `O=S(=O)(Oc1ccc(Cl)cc1)c1ccc(Cl)cc1` here?
A: The outcome was “inactive”.
